“And” between values parts separate entries of the source, which are not always exact repeats. Identical values can stand only once. Inconclusive results are not listed. The source made the active and inactive calls. Unless noted, calls follow the shape of the full dose curve.

Experiment [1] concerns the target Bile acid receptor (Homo sapiens) (UniProt Q96RI1). The experiment in a line: qHTS assay for small molecule agonists of farnesoid X receptor signaling (AID 588527).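 Also: series mostly up to about 77 µM; 0% = vehicle basal and 100% = reference agonist.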 The following applies: HEK293T FXR-UAS-bla, beta-lactamase ratio, 16 h; activation: stronger effect = higher value. The gist of the method:
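Quantitative HTS used FXR-UAS-bla HEK293T cells with 16 h compound incubation at 37 C. EC50 values came from concentration-response curves normalized to chenodeoxycholic acid.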

Experiment [2] has as its target Vitamin D3 receptor (Homo sapiens) (UniProt P11473). The experiment in a line: qHTS assay for small molecule agonists of vitamin D receptor signaling (AID 588543).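 Also: 0% = DMSO basal and 100% = reference agonist control.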 The gist of the method: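 Reporter cells (HEK293T, VDR-UAS-bla) were seeded in medium with 2% charcoal-stripped serum and incubated 5 h, then compounds in concentration series were added for 16 h at 37 °C. Stimulation was scaled between DMSO basal and 50 nM 1α,25-dihydroxyvitamin D3.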

A short description of experiment [3]: qHTS assay for small molecule agonists of the antioxidant response element (ARE) signaling pathway (AID 651741; active = well fitted activation curve with a large enough effect in the signal ratio; the % refers to the signal ratio; also: potency is read from the fitted curve at half-maximal effect). The essentials:
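Quantitative HTS in HepG2 cells stably expressing an ARE-beta-lactamase reporter; 16 h compound exposure at 37 C, followed by 2 h room-temperature incubation with LiveBLAzer B/G FRET substrate and fluorescence measurement.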
(In general: qHTS replaces the single test concentration by a dilution series.)

Experiment [4] in a line: qHTS assay for small molecule agonists of the antioxidant response element (ARE) signaling pathway measured by Nrf2-dependant transcriptional activity - cell viability counter screen (AID 720653; active = well fitted curve in the direction sought with a large enough effect in the repeat runs; an effect the other way counts as inactive or inconclusive; also: % is scaled to controls: 0 for no effect and ±100 for the full control effect). The following applies: ARE-bla HepG2 viability, CellTiter-Glo ATP luminescence, 16 h; max response: stronger effect = lower value. The gist of the method:
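Cytotoxicity counter screen: intracellular ATP quantified by CellTiter-Glo luminescence in the same ARE-bla HepG2 plates, after 16 h compound exposure and a 2 h beta-lactamase substrate step.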

Experiment [5] can be described thus: qHTS assay for cell viability of the p53RE-bla HCT-116 cell line (AID 743292; active = well fitted curve in the direction sought with a large enough effect; an effect the other way counts as inactive or inconclusive; also: nearly all actives have a fitted effect of over 55% in size; also: potency is read from the fitted curve at half-maximal effect). The gist of the method:
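ATP-based luminescent viability (CellTiter-Glo, 30 min RT) after 16 h compound treatment at 37 C of p53RE-bla HCT-116 cells, seeded at 4,000 cells/well and rested 5 h before dosing.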

Experiment [6] has as its target Peroxisome proliferator-activated receptor delta (Homo sapiens) (UniProt Q03181). The experiment in a line: qHTS assay for small molecule agonists of peroxisome proliferator-activated receptor delta signaling (AID 588534).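 Also: 0% = DMSO basal wells and 100% = positive control agonist at 10 µM.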 The gist of the method: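 Cells carrying a PPAR-delta beta-lactamase reporter were treated with compounds for 18 h at 37 °C in agonist mode. CCF4 fluorescence was read after 2 h; EC50 and efficacy from Hill fits.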

For experiment [7], the target named is Retinoic acid receptor RXR-alpha (Homo sapiens) (UniProt P19793). The experiment is described as follows: qHTS assay for small molecule agonists of retinoid X receptor alpha signaling (AID 588544).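 Also: 0% = DMSO basal wells and 100% = reference agonist.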
In experiment [8] the target is Thyroid hormone receptor beta (Homo sapiens) (UniProt P10828). The experiment in a line: qHTS assay for small molecule agonists of thyroid hormone receptor beta signaling (AID 588545).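 Also: 0% = DMSO only and 100% = 10 nM T3.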 The essentials: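 Beta-lactamase reporter activity under TR response element control is measured in HEK 293 cells after 18 hrs compound exposure. Signal is ratiometric CCF4 fluorescence, 460/530 nm.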

Experiment [9] in a line: qHTS assay for small molecule antagonists of retinoid X receptor alpha signaling (AID 588546; active = well fitted inhibition curve with a large enough effect in the signal ratio, with a control signal flat, not every such curve was filed as active; the % refers to the signal ratio;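 also: cells stimulated with 9-cis-retinoic acid as agonist; % is scaled to controls: 0 for no effect and ±100 for the full control effect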). Conditions: HEK293T RXRa-UAS-bla, beta-lactamase ratio, antagonist mode; measured here: W530 green channel, cytotoxicity proxy. The essentials: (§1)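 Beta-lactamase reporter inhibition, read as CCF4 fluorescence ratio (ex 405, em 460/530 nm) after 2 h at RT. HEK293T UAS-bla cells, 2500/well, were stimulated with 9-cis-RA at 500 or 100 nM final alongside test compound for 18 h at 37 C.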

Experiment [10] deals with Retinoic acid receptor RXR-alpha (Homo sapiens) (UniProt P19793). The experiment is described as above. The following applies: HEK293T RXRa-UAS-bla, beta-lactamase ratio, antagonist mode. The gist of the method: as §1
In experiment [11] the target is Thyroid hormone receptor beta (Homo sapiens) (UniProt P10828). The experiment in a line: qHTS assay for small molecule antagonists of thyroid hormone receptor beta signaling (AID 588547; active = well fitted inhibition curve with a large enough effect in the signal ratio, with a control signal flat, not every such curve was filed as active; the % refers to the signal ratio;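 also: cells stimulated with 0.4 nM T3 agonist during compound exposure; series mostly up to about 77 µM; % is scaled to controls: 0 for no effect and ±100 for the full control effect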). The following applies: TR-UAS-bla HEK293, beta-lactamase ratio, antagonist mode, 18 h. The gist of the method:
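Inhibition of T3-driven (0.4nM final) beta-lactamase reporter activity was measured over 0.59 nM to 92 uM compound after 18 h at 37 C. The cells were GripTite HEK293 TR-UAS-bla in charcoal/dextran-stripped serum, with CCF4 ratio read-out and IC50 from Hill fits.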

Experiment [12] in a line: qHTS assay for small molecule activators of the p53 signaling pathway (AID 651743; active = well fitted activation curve with a large enough effect in the signal ratio, not every such curve was filed as active; the % refers to the signal ratio; also: series mostly up to about 92 µM; % of control where 0% means no effect). The following applies: HCT-116 p53RE-bla, beta-lactamase FRET ratio, 16 h; activation: stronger effect = higher value. The gist of the method: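 Read-out is fluorescence intensity from the LiveBLAzer B/G FRET substrate, added for 2 hours at room temperature after HCT-116 p53RE-bla cells had been incubated with compounds for 16 hours at 37 C.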

The nature of experiment [13]: qHTS assay for environmental chemicals that activate the Aryl hydrocarbon Receptor (AhR) signaling pathway (AID 651777; active = well fitted curve in the direction sought with a large enough effect; an effect the other way counts as inactive or inconclusive; also: nearly all actives have a fitted effect of over 15% in size; also: potency is read from the fitted curve at half-maximal effect; as to activation: % of control where 0% means no effect). The following applies: 1A2-DRE human hepatoma cells, luciferase, 24 h; activation: stronger effect = higher value. The essentials:
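Luminescence (One-Glo, 30 min, room temperature) reports AhR-driven luciferase in stably transfected human hepatoma cells bearing DRE and CYP1A2 promoter. Cells (1,200/well) were treated with compound for 24 hr at 37 C in qHTS format.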

Experiment [14] is described as follows: qHTS assay for small molecule agonists of the antioxidant response element (ARE) signaling pathway measured by Nrf2-dependant transcriptional activity (AID 720636; active = well fitted curve in the direction sought with a large enough effect in the repeat runs; an effect the other way counts as inactive or inconclusive; also: % of control where 0% means no effect). The essentials: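 Nrf2-dependent transcription read as ONE-Glo luciferase signal from ARE-luc HepG2 reporter cells after 16 hr compound treatment at 37 C, 5% CO2, in assay medium with 1% dialyzed FBS.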

Experiment [15] is described as follows: qHTS assay for cell viability of HEK293 cells (AID 743288; active = well fitted curve in the direction sought with a large enough effect; an effect the other way counts as inactive or inconclusive; also: % is scaled to controls: 0 for no effect and ±100 for the full control effect; nearly all actives have a fitted effect of over 50% in size). The following applies: ATP luminescence (CellTiter-Glo), 18 h; max response: stronger effect = lower value. The gist of the method: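 HEK293 parental, 2,000 cells/well; ≥5 h pre-incubation 37 C; pintool compound addition; 18 h, 37 C; CellTiter-Glo 30 min RT; luminescence read.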
The target of experiment [16] is Nuclear receptor subfamily 1 group I member 2 (Rattus norvegicus) (UniProt Q9R1A7). The experiment is described as follows: qHTS assay for small molecule activators of the rat pregnane X receptor (rPXR) signaling pathway (AID 651751; call rule not given here; also: 0% is about no effect). The following applies: rPXR reporter cells, luciferase (One-Glo), 24 h.
The nature of experiment [17]: qHTS assay for small molecule antagonists of peroxisome proliferator-activated receptor delta signaling (AID 588535; active = well fitted inhibition curve with a large enough effect in the signal ratio, with a control signal flat, not every such curve was filed as active; the % refers to the signal ratio;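 as to max response: cells co-treated with a PPAR-delta agonist as stimulator during compound exposure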). Conditions: HEK293T PPARd-UAS-bla, beta-lactamase FRET ratio, 18 h; 460 nm channel. The gist of the method: (§2)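 HEK293T PPAR-delta-UAS-bla cells, 4000/well, 2% charcoal/dextran FBS; 5 h 37 C; cpd titration; 18 h 37 C; CCF4 2 h RT; FI 460/530 nm; Hill fit → IC50, efficacy.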

For experiment [18], the target named is Peroxisome proliferator-activated receptor delta (Homo sapiens) (UniProt Q03181). Described as above. The essentials:
as §2

Experiment [19] deals with Peroxisome proliferator-activated receptor alpha (Homo sapiens) (UniProt Q07869). The experiment in a line: qHTS assay for small molecule agonists of the peroxisome proliferator-activated receptor alpha (PPARalpha) signaling pathway (AID 651778; active = well fitted curve in the direction sought with a large enough effect; an effect the other way counts as inactive or inconclusive; also: % of control where 0% means no effect). Conditions: PathHunter PPARalpha complementation, chemiluminescence, 6 h; max response: stronger effect = higher value. The gist of the method:
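Chemiluminescence from complemented enzyme reported PPARalpha activation in cells after 6 hr of compound treatment at 37 C. The detection reagent was incubated for 60 min at room temperature, and compounds were scored as agonists.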

For experiment [20], the target named is Bile acid receptor (Homo sapiens) (UniProt Q96RI1). The experiment in a line: qHTS assay for small molecule antagonists of farnesoid X receptor signaling (AID 588526). Also: % is scaled to controls: 0 for no effect and ±100 for the full control effect. The gist of the method:
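Beta-lactamase reporter antagonist mode: HEK293T FXR-UAS-bla cells, titrated compound, CDCA stimulation, 16 h 37 C, CCF4 dye 2 h RT. Data normalized to CDCA 50 uM and DMSO; Hill-fit IC50.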

Peroxisome proliferator-activated receptor alpha (Homo sapiens), sequence (Q07869 whole entry, looked up): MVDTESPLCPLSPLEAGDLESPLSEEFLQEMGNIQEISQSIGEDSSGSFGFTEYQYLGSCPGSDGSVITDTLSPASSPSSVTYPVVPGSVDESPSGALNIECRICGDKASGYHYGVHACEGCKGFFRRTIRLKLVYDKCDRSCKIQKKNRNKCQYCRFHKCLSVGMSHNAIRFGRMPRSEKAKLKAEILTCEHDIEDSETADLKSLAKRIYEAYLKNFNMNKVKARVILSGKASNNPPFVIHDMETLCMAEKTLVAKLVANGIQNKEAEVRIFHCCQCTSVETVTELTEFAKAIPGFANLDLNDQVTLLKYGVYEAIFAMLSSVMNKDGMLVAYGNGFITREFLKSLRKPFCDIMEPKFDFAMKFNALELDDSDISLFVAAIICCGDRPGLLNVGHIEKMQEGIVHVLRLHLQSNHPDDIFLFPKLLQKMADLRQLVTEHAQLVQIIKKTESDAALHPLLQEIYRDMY
Bile acid receptor (Homo sapiens), sequence (Q96RI1 whole entry, looked up): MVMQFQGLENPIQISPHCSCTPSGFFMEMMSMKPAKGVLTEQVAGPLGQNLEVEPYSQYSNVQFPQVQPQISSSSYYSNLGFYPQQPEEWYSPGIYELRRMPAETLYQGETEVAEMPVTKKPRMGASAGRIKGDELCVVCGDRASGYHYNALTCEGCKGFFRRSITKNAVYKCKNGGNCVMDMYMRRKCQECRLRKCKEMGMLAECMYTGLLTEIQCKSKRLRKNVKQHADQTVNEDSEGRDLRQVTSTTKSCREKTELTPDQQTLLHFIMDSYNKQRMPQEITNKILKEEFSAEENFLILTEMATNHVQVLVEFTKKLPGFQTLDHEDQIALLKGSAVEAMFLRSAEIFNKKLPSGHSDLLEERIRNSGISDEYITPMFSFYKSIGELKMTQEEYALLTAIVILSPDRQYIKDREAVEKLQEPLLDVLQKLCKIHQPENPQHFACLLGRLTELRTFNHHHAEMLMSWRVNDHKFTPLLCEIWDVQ
Retinoic acid receptor RXR-alpha (Homo sapiens), sequence (P19793 whole entry, looked up): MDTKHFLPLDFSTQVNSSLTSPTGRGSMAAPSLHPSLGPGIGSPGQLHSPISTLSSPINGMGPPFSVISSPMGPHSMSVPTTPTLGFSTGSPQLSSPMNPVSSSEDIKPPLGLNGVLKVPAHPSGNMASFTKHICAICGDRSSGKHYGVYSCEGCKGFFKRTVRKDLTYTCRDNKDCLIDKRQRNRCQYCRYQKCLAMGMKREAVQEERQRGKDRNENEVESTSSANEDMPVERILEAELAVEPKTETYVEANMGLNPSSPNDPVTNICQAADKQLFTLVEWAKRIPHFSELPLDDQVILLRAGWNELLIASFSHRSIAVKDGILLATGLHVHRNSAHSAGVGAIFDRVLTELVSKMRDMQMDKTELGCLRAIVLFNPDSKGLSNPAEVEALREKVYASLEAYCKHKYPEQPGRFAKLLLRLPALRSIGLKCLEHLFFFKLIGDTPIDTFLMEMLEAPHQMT
Thyroid hormone receptor beta (Homo sapiens), sequence (P10828 whole entry, looked up): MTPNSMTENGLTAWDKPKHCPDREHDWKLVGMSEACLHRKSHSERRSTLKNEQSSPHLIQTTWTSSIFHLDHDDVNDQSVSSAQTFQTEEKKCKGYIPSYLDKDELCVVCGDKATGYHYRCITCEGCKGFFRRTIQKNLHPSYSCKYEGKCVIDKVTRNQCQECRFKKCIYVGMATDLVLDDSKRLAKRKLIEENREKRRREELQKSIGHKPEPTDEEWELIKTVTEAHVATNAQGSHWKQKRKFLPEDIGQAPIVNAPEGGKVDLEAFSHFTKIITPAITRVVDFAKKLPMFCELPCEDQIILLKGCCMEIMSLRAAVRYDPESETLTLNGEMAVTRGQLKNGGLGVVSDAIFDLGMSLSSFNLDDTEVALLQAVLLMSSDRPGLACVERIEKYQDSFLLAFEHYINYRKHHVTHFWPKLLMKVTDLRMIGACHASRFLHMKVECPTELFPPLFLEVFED
Peroxisome proliferator-activated receptor delta (Homo sapiens), sequence (Q03181 whole entry, looked up): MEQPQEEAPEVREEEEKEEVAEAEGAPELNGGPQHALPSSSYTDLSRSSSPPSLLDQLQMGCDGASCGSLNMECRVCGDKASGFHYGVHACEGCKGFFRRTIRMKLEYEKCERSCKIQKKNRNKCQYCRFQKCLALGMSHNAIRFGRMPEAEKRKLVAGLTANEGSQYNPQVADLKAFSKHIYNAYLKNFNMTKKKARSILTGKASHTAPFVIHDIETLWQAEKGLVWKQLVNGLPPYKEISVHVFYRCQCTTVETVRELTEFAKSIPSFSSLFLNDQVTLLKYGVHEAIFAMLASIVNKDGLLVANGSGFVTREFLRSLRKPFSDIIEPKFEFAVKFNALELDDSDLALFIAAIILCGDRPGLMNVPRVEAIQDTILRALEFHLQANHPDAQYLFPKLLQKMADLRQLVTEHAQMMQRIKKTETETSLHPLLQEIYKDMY
Vitamin D3 receptor (Homo sapiens), sequence (P11473 whole entry, looked up): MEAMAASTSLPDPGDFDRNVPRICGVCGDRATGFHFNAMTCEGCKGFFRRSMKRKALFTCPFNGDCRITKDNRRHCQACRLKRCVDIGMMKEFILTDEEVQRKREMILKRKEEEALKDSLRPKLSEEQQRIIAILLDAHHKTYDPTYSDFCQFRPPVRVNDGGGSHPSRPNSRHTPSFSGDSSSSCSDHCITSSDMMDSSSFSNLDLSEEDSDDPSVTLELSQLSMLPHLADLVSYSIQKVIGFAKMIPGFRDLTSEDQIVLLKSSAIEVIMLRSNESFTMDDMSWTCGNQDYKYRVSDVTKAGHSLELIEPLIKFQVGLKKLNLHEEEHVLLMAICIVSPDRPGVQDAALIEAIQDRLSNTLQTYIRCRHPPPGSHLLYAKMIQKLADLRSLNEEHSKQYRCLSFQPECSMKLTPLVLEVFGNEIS
Nuclear receptor subfamily 1 group I member 2 (Rattus norvegicus), sequence (Q9R1A7 whole entry, looked up): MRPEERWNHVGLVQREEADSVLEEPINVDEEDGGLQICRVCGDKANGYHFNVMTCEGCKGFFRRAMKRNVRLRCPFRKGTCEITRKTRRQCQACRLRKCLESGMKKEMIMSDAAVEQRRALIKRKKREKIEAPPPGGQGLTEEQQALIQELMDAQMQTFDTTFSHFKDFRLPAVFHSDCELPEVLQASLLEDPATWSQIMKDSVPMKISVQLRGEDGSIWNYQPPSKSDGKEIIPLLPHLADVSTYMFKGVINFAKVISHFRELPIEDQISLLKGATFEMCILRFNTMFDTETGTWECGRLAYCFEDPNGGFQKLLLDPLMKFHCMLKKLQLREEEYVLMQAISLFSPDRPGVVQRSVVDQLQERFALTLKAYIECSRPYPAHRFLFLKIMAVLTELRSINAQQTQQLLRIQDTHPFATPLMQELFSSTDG

Regarding `ClC1=C(Cl)[C@@]2(Cl)[C@H]3C[C@@H](Cl)[C@H](Cl)[C@H]3[C@@]1(Cl)C2(Cl)Cl`, the activation in [1] is -1.23% (inactive). Moreover, the outcome in experiment [2] was inactive. Moreover, the Potency is 24.3 µM (active) in experiment [3] and 50.1 µM (active) in experiment [5]. Moreover, the max response in experiment [4] was -24.7% (inactive).

For `Cc1cc(Cl)ccc1O[C@H](C)C(=O)O`, the result in experiment [6] was inactive. In addition, the Potency entry in [7], in experiment [8], in [14] and in experiment [5] was “inactive” in each case. In addition, the max response in experiment [9] is -16.8%; in [10] it was -2.52% (inactive); in [4], 7.37% (inactive); in [15], 0.74% (inactive); in experiment [16], -1.45% (inactive). In addition, the activity change % (negative = inhibition) in [11] was 17.7% (inactive). For the same compound, the activation in experiment [12] was -0.679% (inactive); in experiment [13] it was -2.24% (inactive).

`c1ccc2c(c1)c1cccc3ccc4cccc2c4c31`: in [1], the activation is -3.29% (inactive) and 7.3% (inactive). Moreover, the call in experiment [6] and in experiment [2] was inactive. Moreover, the Potency entry in experiment [8] and in [14] was “inactive” in each case. The Potency in experiment [3] is 6.86 µM (active).

For `CCOP(=S)(OCC)SC(CCl)N1C(=O)c2ccccc2C1=O` (centres undefined), the max response was 51.4% in experiment [17]; 3.14% in experiment [9]; 7.55% (inactive) in experiment [10]; -0.704% (inactive) in [19]; -13.6% (inactive) in experiment [4]; -5.75% (inactive) in experiment [15]. Besides, the Potency result in experiment [18], in [8] and in [5] was “inactive” in each case. Also, the outcome in [2] was inactive. The activity change % (negative = inhibition) in experiment [11] was 7.21% (inactive). Further, the activation in experiment [12] was -5.87% (inactive); in experiment [13] it was 0.999% (inactive).

`ClCc1ccccc1Cl`: the Potency result in experiment [20], in [7], in experiment [14] and in experiment [5] was “inactive” throughout. For the same compound, the activation is -0.339% (inactive) in [1] and 0.685% (inactive) in experiment [13]. The outcome in [2] was inactive. Besides, the max response was -6.52% in experiment [9]; 0.106% (inactive) in experiment [10]; 1.31% (inactive) in experiment [19]; -2.98% (inactive) in experiment [4]; -1.39% (inactive) in experiment [15]; -0.702% (inactive) in experiment [16]. The activity change % (negative = inhibition) in experiment [11] was -5.68% (inactive).

Turning to `O=C1C=CC(=O)c2ccccc21`, the Potency entry in experiment [20], in [18], in experiment [7], in [8], in [14] and in [5] was “inactive” throughout. Further, the activation in [1] is -2.25% (inactive); in [12] it was -3.99% (inactive). The max response in [17] was -18.7%; in [9], -1.96%; in experiment [10], -12.9% (inactive); in experiment [19], -1.22% (inactive); in experiment [4], -8.11% (inactive); in experiment [16], 2.78% (inactive). For the same compound, in experiment [2], the compound was classed as inactive. Also, the Potency in experiment [3] was 54.5 µM (active); in [13], 15.8 µM (active).

In the case of `CC(C)N1C(=O)N(c2ccccc2)CSC1=NC(C)(C)C`, the compound was classed as inactive in experiment [6]. The max response in experiment [17] was 43.5%; in [9], 0.399%; in experiment [10], -33.9% (inactive); in [19], 0.0616% (inactive) and 14.7% (inactive); in [4], 13.9% (inactive) and -6.65% (inactive); in [15], -17.9% (inactive). Moreover, the max response in experiment [16] was 13.3% (inactive) and 1.8% (inactive). For the same compound, the Potency result in experiment [18], in experiment [7], in [8], in experiment [14] and in [5] was “inactive” each time. Moreover, the Potency in experiment [3] is 68.6 µM (active) and 61.1 µM (active). In addition, the activation in experiment [12] was -1.27% (inactive) and 6.3% (inactive); in experiment [13] it was -0.494% (inactive) and 3.86% (inactive).

Values taken from PubChem BioAssay (NCATS).
